A-T KAP1 phos – potential ataxia-telangiectasia treatment; Potency, µM (highest dose often 57.5 µM), usual class: activators; AID 485349; F2112 A-T fibroblasts, KAP-1 phosphorylation AlphaLISA; neocarzinostatin DNA damage 30 min before lysis; 0.19% of 320,000 active; active = well fitted activation curve with a large enough effect; inconclusive = small, poorly fitted or top-dose-only effect; inactive = no such curve, though single readings can be large or run the other way; also: nearly all actives have a fitted effect of over 45% in size
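ATM-like activity read as KAP-1 phosphorylation via AlphaLISA donor/acceptor antibody pairs after lysis and 6 hr at 25C. Cells were ATM-null patient fibroblasts (F2112, hTERT), dosed 60 min, then exposed to the DSB inducer NCS for 30 min.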
PKM2 act – increases activity of human pyruvate kinase M2; P14618; purified PKM2, Kinase-Glo ATP luminescence, activation; response scale: 0% is enzyme alone, no compound; Potency, µM (top dose mostly 57.5 µM), hits mostly activators; 0.34% of 260,000 active; active = well fitted activation curve with a large enough effect; inconclusive = small, poorly fitted or top-dose-only effect; inactive = no such curve, though single readings can be large or run the other way; also: nearly all actives have a fitted effect of over 55% in size
Target sequence (P14618 whole entry, looked up): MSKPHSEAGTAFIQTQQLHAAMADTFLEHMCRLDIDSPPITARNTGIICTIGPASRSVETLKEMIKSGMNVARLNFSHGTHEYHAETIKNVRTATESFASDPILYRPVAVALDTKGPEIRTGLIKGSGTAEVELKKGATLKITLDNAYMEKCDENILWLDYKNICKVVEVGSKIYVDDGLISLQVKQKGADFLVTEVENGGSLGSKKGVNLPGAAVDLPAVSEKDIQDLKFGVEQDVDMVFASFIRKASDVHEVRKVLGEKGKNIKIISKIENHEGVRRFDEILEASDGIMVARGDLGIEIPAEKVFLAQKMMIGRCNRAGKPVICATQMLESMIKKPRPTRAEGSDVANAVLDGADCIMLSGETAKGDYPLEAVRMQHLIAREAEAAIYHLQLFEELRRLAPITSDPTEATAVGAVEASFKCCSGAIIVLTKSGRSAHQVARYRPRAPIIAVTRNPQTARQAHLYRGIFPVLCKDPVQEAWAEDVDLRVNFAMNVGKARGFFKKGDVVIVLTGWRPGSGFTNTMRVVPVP
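Purified hPK-M2 (>95%) run at intermediate activity with 0.1 mM ADP and 0.5 mM PEP in 50 mM imidazole pH 7.2, KCl, MgCl2; 1 h room temperature. ATP formed read by Kinase-Glo luminescence; normalized to uninhibited and no-enzyme controls.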
Rango release inh – prevents RanGTP from dissociating the Rango-importin beta complex; O95149+P62826; Biochemical FRET Rango-importin beta, RanGTP-induced dissociation; Potency, µM (doses to about 46.1 µM); 0.071% of 340,000 active; AID 540253; also: nearly all actives have a fitted effect of over 45% in size
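Rango (0.1 uM)–importin beta (0.25 uM) complex; RanGTP-RCC1 trigger; 45 min RT; CFP/YFP FRET read.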
Rango-impB inh – prevents formation of the Rango-importin beta complex; Q14974; Rango CFP/YFP FRET sensor + importin beta, 45 min; Potency, µM (titrated, usually from 92.2 µM); 0.031% of 340,000 active; AID 540263; also: nearly all actives have a fitted effect of over 15% in size
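FRET biosensor (snurportin 1 IBB flanked by EYFP and cerulean), 50 nM, with compound 5 min, then 0.125 microM importin beta in PBS, 1 mM DTT, 0.02% Tween-20, 0.1% BSA. CFP/YFP ratio read after 45 min at room temperature; pre-read flags interference.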
IL-2 act – activators of IL-2; IL-2 activation reporter assay, cell-based qHTS; stimulated with anti-CD3/CD4/CD28 beads; in transgenic mouse T cells; activation, % (series mostly up to about 46 µM); 0.065% of 360,000 active; in the data active = activation above about 50%; inconclusive = mostly about 30% to 49%
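Readout is EGFP and DsRed signal by fluorescent plate cytometry after 18 h at 37 degrees C. Transgenic mouse T cells (750/well) received compound for 60 min before bead stimulation (anti-CD3, anti-CD4, anti-CD28); memory T cells served as non-tolerant control.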
A number is an active result; - = inactive; ? = inconclusive; . = no result shown; [ ] = remark or other dose. Compounds with a hit are over-represented: about 0.59% of the library has one in this group of screens. Unless noted, calls follow the shape of the full dose curve.

SMILES | A-T KAP1 phos | PKM2 act | Rango release inh | Rango-impB inh | IL-2 act
COc1ccc(CC(=O)Nc2ccc(S(=O)(=O)Nc3nccs3)cc2)cc1 | - | 14.1µM | - | - | -
C=CCNC(=O)N1CCc2nc(CCCC)c3c(c2C1)CO[C@@H](C)C3 | . | -[11.5 µM] | . | . | .
CN1CCN(CC(=O)N2c3ccccc3Sc3ccccc32)CC1 | - | . | - | - | -
C=CCOc1ccc(/C=C(\C#N)C(=O)Nc2ccccn2)cc1 | - | . | 25.9µM | ? | -
N#Cc1ccccc1S(=O)(=O)N1CCN(C(=O)[C@H](Cc2ccccc2)NC(=O)c2ccco2)CC1 | - | . | - | - | -
Cc1cccn2c(=O)c3cc(C#N)c(=N)n(CCCN4CCOCC4)c3nc12 | . | . | ? | ? | -
Cc1c(Cc2ccccc2)c(=O)[nH]c(=O)n1C | . | . | - | - | -
COc1ccc2c(c1)c(N=NC(N)=S)c(O)n2CC(=O)c1ccccc1 | 0.708µM | . | - | - | -
CN(C)c1ccc(C=Cc2ccnc3c(O)cccc23)cc1 | . | . | . | . | 148.1
CCCOc1ccccc1/C=C(\C#N)C(=O)Nc1cccc(C)n1 | - | . | - | - | -
CC1CCCC(NC(=O)COC(=O)c2cc(=O)[nH]c3ccccc23)C1C (stereo unspecified) | - | . | - | - | -
Cc1cc(NC(=O)CSc2nnc(CNC(=O)c3ccccc3)o2)no1 | - | - | - | - | -
Cc1cccn2c(=O)c3cc(C#N)c(=N)n(CCN4CCOCC4)c3nc12 | . | - | 8.2µM | ? | -
COc1ccc(S(=O)(=O)Nc2ccc(S(=O)(=O)Nc3nccs3)cc2)cc1 | - | 12.6µM | - | - | -
COc1ccc(C2NC(=S)NC3=C2N2CCC3CC2)cc1 (stereo unspecified) | 2.51µM | - | - | - | -
CC(=O)OC[C@]12CC[C@H]3[C@@](C)(CC[C@H]4C(C)(C)CCC[C@]34C)[C@@H]1C[C@H](C1=CC(=O)O[C@H]1OC(C)=O)O2 | 35.5µM | . | . | . | .
c1ccc(Cn2ncc3c(NCc4ccco4)ncnc32)cc1 | - | 14.1µM | - | - | -
CN(C)c1ccc(C=Cc2ccnc3ccccc23)cc1N | . | . | . | . | -
COc1ccc(NC(=O)c2cc(C3CCCCN3S(=O)(=O)Cc3ccccc3)on2)c(C)c1 (stereo unspecified) | . | . | . | . | -
CCCn1c(=N)c(C(=O)NC2CCCC2)cc2c(=O)n3cccc(C)c3nc21 | - | - | ? | ? | -
Cc1cccn2c(=O)c3cc(C(=O)NC4CCCCC4)c(=N)n(CCN4CCOCC4)c3nc12 | 15.8µM | - | ? | ? | -
O=C(CCCc1nc2ccccc2s1)N1CCN(S(=O)(=O)c2cccs2)CC1 | - | 4.47µM | - | - | -
CCCn1cc(CN2CCC(Oc3ccc(C(=O)N4CCCC4)cc3)CC2)c(C)n1 | - | . | ? | - | -
CC(=O)OC[C@]12CC[C@H]3[C@@](C)(CC[C@H]4C(C)(C)CCC[C@]34C)[C@@H]1C[C@@H](C1=CC(=O)O[C@@H]1OC(C)=O)O2 | - | . | . | . | .
CCOC(=O)N1CCN(Cc2nnc(-c3ccccc3C)o2)CC1 | 20µM | . | - | - | -
SMILES | A-T KAP1 phos | PKM2 act | Rango release inh | Rango-impB inh | IL-2 act
CC1=C(C(=O)N2CCOCC2)CC(CC(=O)NCc2ccco2)C(=O)N1CCC1=CCCCC1 (stereo unspecified) | . | . | . | . | -
CCOC(=O)N1CCN(CC(=O)N2c3ccccc3Sc3ccccc32)CC1 | 17.8µM | . | - | - | -
CCCCC[C@H]1CN(Cc2ccccc2)C(=O)[C@@H]1CC(=O)NCc1ccc(OC)cc1 | - | - | - | - | -
CC(C)(C)Cc1c(-c2ccc(Cl)cc2)nc2c(Cl)cc(C(F)(F)F)cn12 | . | . | . | . | -
COc1ccccc1S(=O)(=O)Nc1ccc(S(=O)(=O)Nc2nccs2)cc1 | - | . | - | - | -
CNc1ccc(/C=C(\C#N)C(=O)Nc2ccccn2)cc1[N+](=O)[O-] | - | - | - | ? | 86.6
O=C(NCC1CCCO1)c1cccc(S(=O)(=O)Nc2ccccc2Cl)c1 (stereo unspecified) | . | . | . | . | -
C=CCc1cccc(CNc2nc3ccccc3n2C(C)C)c1O | - | 31.6µM | - | - | -
O=C(CCNC(=O)C1CCN(S(=O)(=O)c2ccc(F)cc2)CC1)NCc1ccc(Cl)cc1 | - | . | - | - | -
Cc1cccc(NC(=O)/C(C#N)=C/c2ccc(F)cc2)n1 | 0.708µM | . | - | - | -

Screening results as filed in PubChem.
